PubChem BioAssay
Calls of active or inactive are those of the source. Unless noted, the rule behind the calls is not given here.

Tests used:
[1] = compound effects on lung adenocarcinoma cell viability – A549, calcein-AM fluorescence, 48 h, basal, profiling panel (AID 1162); conditions: higher = more signal; note: test concentration not given here
[2] = compound effects on differentiated 3T3-L1 adipocyte viability – cell-based, 3T3-L1 adipocytes, calcein-AM fluorescence, 48 h, basal, profiling panel (AID 1163); conditions: 3T3-L1 adipocytes viability, higher = more signal; note: test concentration not given here
[3] = compound effects on hepatocellular carcinoma cell viability – HepG2, calcein-AM fluorescence, 48 h, basal, profiling panel (AID 1164); conditions: higher = more signal; note: test concentration not given here
[4] = compound effects on multiple myeloma cell viability – MM1S, calcein-AM fluorescence, 48 h, basal, profiling panel (AID 1165); conditions: higher = more signal; note: test concentration not given here
[5] = calcein-AM signal in unstimulated myeloma cells – cell-based, calcein-AM fluorescence, 48 h, PK04 Diversity Set, profiling panel (AID 1166); conditions: RPMI8226 myeloma viability, higher = more signal;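 note: cells grown under basal conditions without added stimulus; test concentration not given here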
[6] = JC-1 mitochondrial signal, unstimulated HepG2 cells – cell-based, JC-1 fluorescence, 24 h, 100 nL compound, profiling panel (AID 1167); conditions: HepG2 mitochondrial potential, higher = more signal; note: test concentration not given here
[7] = JC-1 mitochondrial signal, unstimulated adipocytes – cell-based, JC-1 fluorescence, 3T3-L1 adipocytes, 24 h, 100 nL compound, profiling panel (AID 1168); conditions: JC-1 mitochondrial fluorescence, higher = more signal, called active from +8 up or from −8 down; note: test concentration not given here
[8] = JC-1 mitochondrial signal, unstimulated myeloma cells – cell-based, JC-1 fluorescence, RPMI8226, 24 h, 100 nL compound, profiling panel (AID 1169); conditions: JC-1 mitochondrial potential fluorescence, higher = more signal; note: test concentration not given here
[9] = JC-1 mitochondrial signal, unstimulated MM1S myeloma – cell-based, JC-1 fluorescence, 24 h, 100 nL compound, profiling panel (AID 1170); conditions: MM1S mitochondrial potential, higher = more signal; note: test concentration not given here
[10] = resazurin metabolic signal in A549 cells – cell-based, resazurin fluorescence, 24 h, PK04 Diversity Set, profiling panel (AID 1171); conditions: A549 viability, higher = more signal, called active from +8 up or from −8 down; note: test concentration not given here
[11] = resazurin metabolic signal in HepG2 cells – cell-based, resazurin fluorescence, 24 h, PK04 Diversity Set, profiling panel (AID 1172); conditions: HepG2 viability, higher = more signal; note: test concentration not given here
[12] = budding yeast growth changes without added modifier – OD600, strain BY4716, 24 h, basal condition, primary screen (AID 1173); conditions: S. cerevisiae BY4716 growth, OD600, 24 h; higher = more signal, called active from +8 up or from −8 down
[13] = viability profiling in MM1S myeloma cells – cell-based, resazurin fluorescence, basal, 24 h, PK04 Diversity Set, profiling panel (AID 1174); conditions: higher = more signal, called active from +8 up or from −8 down; note: test concentration not given here
[14] = molecular target: Dihydroorotate dehydrogenase (quinone), mitochondrial (Plasmodium falciparum (isolate 3D7)) (UniProt Q08210); assay: inhibition of P. falciparum DHODH – biochemical, C-terminal His tag, absorbance 600 nm, primary screen (AID 1175); conditions: PfDHODH enzyme, DCIP absorbance 600 nm; higher = more signal, called active from +8 up or from −8 down;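 note: recombinant parasite enzyme with a five histidine tag at its C terminus; test concentration not given here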
[15] = inhibition of PAO1 biofilm formation – strain PAO1, LB-PBS medium, absorbance 600 nm, primary screen (AID 1176); note: test concentration not given here; conditions: P. aeruginosa PAO1 growth/biofilm, A600, 12 h; higher = more signal
[16] = growth modulation of vineyard yeast isolate – strain RM11-1a, OD600, basal, 24 h, primary screen (AID 1177);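 note: cultures grown under basal conditions with no added stressor; test concentration not given here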; conditions: S. cerevisiae RM11-1a growth, OD600, 24 h; higher = more signal, called active from +8 up or from −8 down
[17] = growth of efflux-deficient E. coli DRC39 – strain DRC39, OD650, 24 h, E. coli filamentation inducers, primary screen (AID 1178);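 note: growth measured as culture turbidity by optical density at 650 nm; test concentration not given here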; conditions: E. coli DRC39 acrAB, higher = more signal, called active from +8 up or from −8 down
[18] = growth of efflux-deficient E. coli DRC39 – strain DRC39, OD650, 48 h, E. coli filamentation inducers, primary screen (AID 1179);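 note: screen aims at cell division blockers that make cells filament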; conditions: E. coli DRC39 delta-acrAB growth, higher = more signal, called active from +8 up or from −8 down
[19] = viability profiling in RPMI8226 myeloma cells – cell-based, resazurin fluorescence, basal, 24 h, PK04 Diversity Set, profiling panel (AID 1180); conditions: higher = more signal;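 note: RPMI8826 multiple myeloma cell line at 5000 cells per well; test concentration not given here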
[20] = molecular target: E3 ubiquitin-protein ligase XIAP (Homo sapiens) (UniProt P98170); assay: small molecules binding XIAP protein – biophysical, small-molecule microarray, fluorescence 635 nm, primary screen (AID 1181); conditions: higher = more signal;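 note: score merges 667 nm emission and signal to noise over triplicate slides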
E3 ubiquitin-protein ligase XIAP (Homo sapiens), sequence (P98170 whole entry, looked up): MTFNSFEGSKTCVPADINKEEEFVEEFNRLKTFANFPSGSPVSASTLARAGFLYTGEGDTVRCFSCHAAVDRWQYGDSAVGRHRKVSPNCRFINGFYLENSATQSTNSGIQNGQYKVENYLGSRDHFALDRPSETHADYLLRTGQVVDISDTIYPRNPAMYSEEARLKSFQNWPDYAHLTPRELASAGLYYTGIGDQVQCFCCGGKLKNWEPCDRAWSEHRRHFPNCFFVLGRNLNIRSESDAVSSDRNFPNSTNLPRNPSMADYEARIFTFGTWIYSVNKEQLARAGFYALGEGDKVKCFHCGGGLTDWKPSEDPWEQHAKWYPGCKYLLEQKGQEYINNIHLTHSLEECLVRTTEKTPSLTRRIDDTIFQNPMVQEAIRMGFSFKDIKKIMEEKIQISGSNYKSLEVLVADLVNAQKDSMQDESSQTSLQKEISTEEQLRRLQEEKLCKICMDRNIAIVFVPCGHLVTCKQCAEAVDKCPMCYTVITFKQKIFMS

Dihydroorotate dehydrogenase (quinone), mitochondrial (Plasmodium falciparum (isolate 3D7)), sequence (Q08210 whole entry, looked up): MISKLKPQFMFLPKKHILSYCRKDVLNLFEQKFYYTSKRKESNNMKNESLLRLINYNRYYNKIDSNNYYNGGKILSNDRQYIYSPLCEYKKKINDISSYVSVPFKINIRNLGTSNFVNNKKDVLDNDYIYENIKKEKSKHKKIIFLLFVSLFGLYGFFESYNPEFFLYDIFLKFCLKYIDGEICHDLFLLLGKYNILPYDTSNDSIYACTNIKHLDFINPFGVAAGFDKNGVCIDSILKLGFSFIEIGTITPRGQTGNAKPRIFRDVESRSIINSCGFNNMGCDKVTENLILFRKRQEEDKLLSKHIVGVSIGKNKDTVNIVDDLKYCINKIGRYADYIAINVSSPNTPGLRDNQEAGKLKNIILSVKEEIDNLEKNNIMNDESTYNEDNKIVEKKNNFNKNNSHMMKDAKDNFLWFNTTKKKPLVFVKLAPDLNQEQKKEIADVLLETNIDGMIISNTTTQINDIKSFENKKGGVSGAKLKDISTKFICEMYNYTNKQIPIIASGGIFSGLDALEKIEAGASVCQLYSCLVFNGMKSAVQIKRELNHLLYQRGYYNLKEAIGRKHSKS

SMILES | z-score [1] | z-score [2] | z-score [3] | z-score [4] | z-score [5] | z-score [6] | z-score [7] | z-score [8] | z-score [9] | z-score [10] | z-score [11] | z-score [12] | z-score [13] | composite z-score [14] | z-score [15] | z-score [16] | z-score [17] | z-score [18] | z-score [19] | composite z-score [20]
COCCOC(=O)N1C(=O)[C@@]2(c3cc(C#CC4(O)CCCCCC4)ccc31)[C@H](C(=O)N1CCc3cc(OC)c(OC)cc3C1)[C@H]1C(=O)O[C@H](c3ccccc3)[C@H](c3ccccc3)N1[C@@H]2c1ccc(OCCO)cc1 | -0.111 | 0.172 | -0.653 | -1.83 | -0.468 | -0.32 | 0.354 (inactive) | -0.542 | -1.39 | -0.317 (inactive) | -0.614 | 1.66 (inactive) | -0.935 (inactive) | -0.494 (inactive) | 3.41 (inactive) | 2.54 (inactive) | -0.201 (inactive) | 0.389 (inactive) | -0.607 | 0.107
CC(C)N1C(=O)C[C@@](C(=O)O)(c2ccc([N+](=O)[O-])cc2)[C@H]1c1ccc(CO)cc1 | 2.22 | -0.246 | 0.74 | 0.389 | 1.1 | 1.52 | 0.546 (inactive) | -0.108 | 0.435 | -0.602 (inactive) | -0.847 | -0.717 (inactive) | 0.305 (inactive) | -1.24 (inactive) | 0.0309 (inactive) | 0.196 (inactive) | 0.732 (inactive) | 0.684 (inactive) | 0.191 | -0.169
C=CC[C@@H](OC(=O)Nc1ccc(OC)cc1)c1ccc(O)c(F)c1 | -1.78 | 0.379 | -2.39 | -2.15 | -2.51 | -3.67 | -1.37 (inactive) | 0.122 | -1.07 | -0.747 (inactive) | -1.33 | -16.3 (active) | -1.32 (inactive) | -2.55 (inactive) | 0.79 (inactive) | -22 (active) | 0.924 (inactive) | 0.41 (inactive) | -0.895 | -0.0441
COCC(=C=CC[C@H](O)c1ccc(CO)o1)CCO | 0.0135 | -0.651 | 0.676 | -0.558 | 0.368 | -0.649 | -0.0348 (inactive) | -0.495 | 0.363 | -0.0239 (inactive) | -0.116 | -1.63 (inactive) | -0.0463 (inactive) | -2.35 (inactive) | -0.165 (inactive) | 0.256 (inactive) | -0.401 (inactive) | -0.524 (inactive) | 0.036 | 0.536
O=C(NCCN1CCOCC1)[C@@H]1c2ccccc2C(=O)N(Cc2ccccc2Cl)[C@H]1c1ccc(CO)cc1 | 0.53 | -0.249 | 1.15 | -0.142 | 0.125 | 3.16 | 0.64 (inactive) | -0.695 | -0.408 | 0.59 (inactive) | -0.0211 | 0.199 (inactive) | -1.21 (inactive) | -0.0473 (inactive) | 0.0993 (inactive) | 0.593 (inactive) | 0.447 (inactive) | 0.865 (inactive) | -0.831 | 0.0178
Cc1ccc(S[C@]2(C(=O)O)CC(=O)N(C3CCCCC3)[C@@H]2c2ccc(CO)cc2I)cc1 | -0.756 | 0.505 | -0.561 | -2.64 | -2.13 | -1.1 | -0.343 (inactive) | -0.278 | 0.0653 | 0.808 (inactive) | 0.465 | -1.67 (inactive) | -0.353 (inactive) | -0.664 (inactive) | -0.137 (inactive) | -0.92 (inactive) | 0.475 (inactive) | 0.0129 (inactive) | -0.74 | -0.0525
OCCCC1=CC(c2ccc(CN3CCCC3)cc2)N(Cc2cc3c(cc2Br)OCO3)CC1 (stereo not given) | -0.8 | 1.07 | 0.552 | -2.99 | 0.866 | 1.72 | -0.261 (inactive) | 0.406 | 0.0254 | 0.731 (inactive) | 0.195 | -0.538 (inactive) | 0.163 (inactive) | 0.198 (inactive) | 0.485 (inactive) | 0.622 (inactive) | 0.243 (inactive) | 0.149 (inactive) | -0.343 | -0.0513
CC(C)c1ccc(NN2C(C(O)c3ccc(C#N)cc3)C=CC3C(=O)N(c4ccccc4)C(=O)C32)cc1 (stereo not given) | -0.0204 | -0.708 | -0.21 | -0.303 | -0.0634 | -1.22 | -0.662 (inactive) | 0.629 | 0.179 | -1.28 (inactive) | -2 | -1.67 (inactive) | -1.26 (inactive) | -0.0438 (inactive) | 1.94 (inactive) | 1.15 (inactive) | -0.526 (inactive) | -0.926 (inactive) | -1.48 | -0.152
COc1ccc([Si](C)(C)[C@@H]2[C@@H](CCO)O[C@]3(C(=O)N(Cc4ccccc4)c4ccc(N5CCOC5=O)cc43)[C@H]2C)cc1 | -1.39 | 1.67 | -1.26 | -2.34 | -3.44 | -0.309 | 0.168 (inactive) | -0.947 | -0.756 | -1.94 (inactive) | -1.13 | 1.81 (inactive) | -2.51 (inactive) | -0.981 (inactive) | 0.933 (inactive) | 4.01 (inactive) | -0.957 (inactive) | -0.978 (inactive) | -2.79 | 0.0605
